# Values without a mark were called inactive.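 Rule for the calls: active = AUC reduced over 20% with Padj below 0.05 in at least 2 of 3 replicates; inactive = otherwise.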
# Experiments:
# Test in all cases: growth AUC relative to DMSO control (median of replicates) (fraction); higher = more growth (less inhibition), active = hit call of the paper
# Settings in all cases: 20 µM; 24 h
# Akkermansia muciniphila = tested on: Akkermansia muciniphila
# How it was run: (§1)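 Area under the growth curve was normalised to the plate median of solvent-only wells, or to row and column medians on the industrial chemical plate. Growth curves came from anaerobic gut bacterial monocultures in mGAM at 37 °C, seeded at OD600 0.05 with 20 µM compound (1% DMSO), and read at OD600 hourly for 24 h with the minimum OD set to 0. The value is the median of three biological replicates grown on separate days.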
# Bacteroides caccae = tested on: Bacteroides caccae
# How it was run: as §1
# Bacteroides clarus = tested on: Bacteroides clarus
# How it was run: as §1
# Bacteroides dorei = tested on: Bacteroides dorei
# How it was run: as §1
# Bacteroides stercoris = tested on: Bacteroides stercoris
# How it was run: as §1
# [1] = tested on: Bacteroides thetaiotaomicron
# How it was run: as §1
# Bacteroides uniformis = tested on: Bacteroides uniformis
# How it was run: as §1
# [2] = tested on: Bifidobacterium longum subsp. longum
# How it was run: as §1
# Clostridium difficile = tested on: Clostridium difficile
# How it was run: as §1
# Collinsella aerofaciens = tested on: Collinsella aerofaciens
# How it was run: as §1
# Coprococcus comes = tested on: Coprococcus comes
# How it was run: as §1
# Escherichia coli ED1a = tested on: Escherichia coli ED1a
# How it was run: as §1
# Escherichia coli IAI1 = tested on: Escherichia coli IAI1
# How it was run: as §1
# Eubacterium rectale = tested on: Eubacterium rectale
# How it was run: as §1
# [3] = tested on: Fusobacterium nucleatum subsp. animalis
# How it was run: as §1
# Lactobacillus gasseri = tested on: Lactobacillus gasseri
# How it was run: as §1
# Lactobacillus paracasei = tested on: Lactobacillus paracasei
# How it was run: as §1
# Odoribacter splanchnicus = tested on: Odoribacter splanchnicus
# How it was run: as §1
# [4] = tested on: Parabacteroides distasonis
# How it was run: as §1
# Parabacteroides merdae = tested on: Parabacteroides merdae
# How it was run: as §1
Structure (SMILES),growth AUC (Akkermansia muciniphila),growth AUC (Bacteroides caccae),growth AUC (Bacteroides clarus),growth AUC (Bacteroides dorei),growth AUC (Bacteroides stercoris),growth AUC [1],growth AUC (Bacteroides uniformis),growth AUC [2],growth AUC (Clostridium difficile),growth AUC (Collinsella aerofaciens),growth AUC (Coprococcus comes),growth AUC (Escherichia coli ED1a),growth AUC (Escherichia coli IAI1),growth AUC (Eubacterium rectale),growth AUC [3],growth AUC (Lactobacillus gasseri),growth AUC (Lactobacillus paracasei),growth AUC (Odoribacter splanchnicus),growth AUC [4],growth AUC (Parabacteroides merdae)
NC(=O)Cc1cccc2ccccc12,1.01,1,1.03,0.988,1.15,1.03,1.01,0.977,1.01,0.981,1.04,0.99,1.01,0.994,1.06,1.04,1.01,0.992,1.01,1.01
[S],1.05,0.954,1,1.07,1.07,1.02,1.06,1.01,1.01,0.946,0.956,0.976,0.963,1.04,1.01,0.959,1.01,1.03,0.986,1
Oc1ccccc1O,0.968,1.02,1.03,1,1,1.03,1.04,0.911,1.01,1.01,0.993,0.994,1.01,1,1.01,1,0.995,1.08,1.02,1
CCCCN(C)C(=O)Nc1ccc(Cl)c(Cl)c1,0.739,0.886,0.952,0.97,1.16,0.899,0.864,0.951,0.943,1,1.04,1.01,1,1.04,1.01,0.965,0.98,0.901,0.816,0.932
CC(C)N(C(=O)C(=O)O)c1ccccc1,1.01,1.01,1.05,1.03,1.13,1.01,1.01,1.08,1.02,0.981,1.03,1.06,1.05,1.11,1.09,1.07,1.02,1.05,1.07,1.03
CCN(Cc1c(F)cccc1Cl)c1c([N+](=O)[O-])cc(C(F)(F)F)cc1[N+](=O)[O-],0.852,0.822,0.831,1.02,0.27 (active),0.934,1.03,0.909,0.99,0.829,0.784,0.982,0.986,0.896,0.937,0.896,1.03,1.03,0.934,0.903
CN(C)C(=O)Nc1ccc(Cl)c(Cl)c1,0.951,0.995,0.975,0.981,1.08,0.99,0.954,1.09,0.965,0.992,1.02,0.985,0.963,0.978,1.02,0.968,0.971,0.888,1.09,0.907
c1ccc2[nH]c(-c3cscn3)nc2c1,0.73,0.997,1.01,0.973,0.947,0.974,1.02,0.976,0.985,0.985,0.96,1.01,0.989,0.878,0.97,1,0.991,0.962,0.974,0.972
CN1CCC[C@H]1c1cccnc1,0.753,0.995,0.997,1.04,1,0.984,0.981,1.01,0.951,1.04,0.984,0.99,1.01,0.978,0.98,0.941,0.991,0.989,1.02,0.993
NC(=S)Nc1cccc2ccccc12,0.997,0.892,0.991,0.835,0.978,0.945,0.951,1.06,0.896,0.909,0.974,0.96,0.959,1.03,0.924,0.888,0.946,0.983,1.05,0.915
CCNc1nc(N)[nH]c(=O)n1,1.01,1.01,0.998,1.01,1.03,0.998,1.02,0.986,0.999,1.04,1.02,0.991,1,0.995,0.953,1.01,1.02,1.01,1.04,0.995
Cc1[nH]n(C)c(=O)c1C(=O)c1ccc(C(F)(F)F)cc1S(C)(=O)=O,0.91,1.06,0.997,1.02,1.01,0.978,1.01,0.977,0.989,1,0.991,1.01,1.08,0.972,1.01,1.02,1.03,1.02,1.04,0.974
CC(=O)Oc1c(Cl)c(Cl)c(Cl)c(Cl)c1Cl,0.861,0.559 (active),0.585 (active),0.66 (active),0.448 (active),0.565 (active),0.52 (active),0.942,0.784 (active),0.937,0.953,0.936,0.808,0.942,0.782,0.871,1.05,0.548 (active),0.542 (active),0.558 (active)
CCNc1nc(NC(C)(C)C)nc(OC)n1,0.972,0.985,0.998,0.992,1.11,0.987,0.985,1.02,0.998,1.07,1.03,1.04,1.03,1.06,1.01,1.03,1.01,1.07,1.07,0.99
[O-][n+]1nc(-n2ccnc2)nc2ccc(Cl)cc21,0.972,1.07,1,1.05,0.911,0.99,1.04,0.974,0.957,0.964,1.04,0.95,0.956,1.12,1.06,0.831,1.01,1.03,0.897,1.02
COCC(=O)N(c1c(C)cccc1C)C(C)C(=O)O (stereo not given),1.09,0.998,1,1.01,1.13,1.04,0.997,0.951,0.95,1.08,1.01,1,1.01,1.09,1.15,1.04,1.02,1.01,1.01,1.05

# Reference: the supplement of paper PMC12669032
